{"source": "PubChem BioAssay (NCATS)", "note": "Inconclusive results are not listed. Calls of active or inactive are those of the source. Calls follow the shape of the dose curve; as a rule, active = well fitted inhibition curve with a large enough effect; inconclusive = small, poorly fitted or top-dose-only effect; inactive = no such curve, though single readings can be large or run the other way. Potency is read from the fitted curve at half-maximal effect.", "data": [{"test": "S16 Schwann cell PMP22 intronic element firefly luciferase assay (AID 624032); also: nearly all actives have a fitted effect of over 30% in size", "conditions": "S16 rat Schwann cells, PMP22 element FLuc, 24 h; series mostly up to 57.5 µM; activity change, negative = inhibition: at the top concentration", "excerpt": "Charcot-Marie-Tooth-Association [CMTA]\nNational Center for Advancing Translational Sciences [NCATS]\nCharcot-Marie-Tooth (CMT) disease was first characterized by Jean-Martin Charcot and Pierre Marie in France and, independently, by Howard Henry Tooth in England in 1886. CMT is one of the most common inherited neurological diseases, affecting approximately 1 in 2,500 Americans. […] The most prevalent type of CMT is known as CMT1A and caused by a duplication of the PMP22 gene which leads to over-expression of this protein. PMP22 is a glycosylated intrinsic membrane protein accounting for 2-5% of the myelin protein content, and its over-expression results in demyelination and subsequently axonal loss.\nA pair of cellular transcription-based assays was developed in the S16 rat Schwann cell lines (Hai, M., et al., 2002) stably transfected with orthogonal reporters - firefly luciferase (Fluc) and beta-lactamase (beta-Lac) - whose expression is driven by an intronic regulatory element of the PMP22 gene (Jones, E.A., et al., 2011) to recapitulate endogenous expression of PMP22. The current assay employs Fluc to report on PMP22 expression. A comprehensive library of approved drugs, the NCGC Pharmaceutical Collection (Huang, R., et al., 2011), was screened in the cross-validating platform of the orthogonal reporter assays to identify drug modulators inhibitory towards PMP22 expression.\nA set of counter-screens was devised to address non-specific activity of the library. An ATP-dependent CellTiter-Glo assay (developed by Promega Corp) was utilized to control cell viability. In addition, biochemical Fluc enzyme assay was performed to assess direct inhibition of the Fluc enzymatic activity.\nHai, M., Muja, N., DeVries, G.H., Quarles, R.H. and Patel, P.I. Comparative analysis of Schwann cell lines as model systems for myelin gene transcription studies. J Neurosci Res, 2002. 69(4): pp 497-508\nHuang, R., Southall, N., Wang, Y., Yasgar A., Shinn P., Jadhav, A. , Nguyen, D.-T. and Austin, C.P., The NCGC pharmaceutical collection: a comprehensive resource of clinically approved drugs enabling repurposing and chemical genomics. Sci Transl Med, 2011. 3(80): p. 80ps16.\nS16 Schwann cell PMP22 intronic element firefly luciferase assay\nThe FLuc-expressing S16 cells were seeded in white solid 1536-well plates at between 500-750 cells/4uL in DMEM medium containing 10% FBS, w/o phenol red. After overnight incubation at 37 degree Celsius/5% C02, 23 nL of compounds or DMSO were delivered to each well using a pin tool, followed by 24h-incubation at 37 degree Celsius/5% C02. Then 4 uL ONE-Glo luminescent substrate mix (Promega) was added to each well. Luminescence was measured on a ViewLux plate reader (Perkin Elmer). The % activity was determined by normalizing to the average readings of PTC124 (a positive control) - treated cells relative to DMSO-treated cells (0% Activity). The concentration-effect curves were then classified based on curve quality (r2), response magnitude and degree of measured activity.", "values": [{"smiles": "C[N+]1(C)C2CCC1CC(OC(=O)c1c[nH]c3ccccc13)C2", "note": "(stereo not given)", "activity change, negative = inhibition": "6.69% (inactive)"}, {"smiles": "O=C1CN(O)C(c2ccccc2)=c2cc(Cl)ccc2=N1", "activity change, negative = inhibition": "2.32% (inactive)"}, {"smiles": "C=CCN(C1=NCCN1)c1c(Cl)cccc1Cl", "activity change, negative = inhibition": "42.4% (inactive)"}, {"smiles": "ClCC1CO1", "note": "(stereo not given)", "activity change, negative = inhibition": "8.35% (inactive)"}, {"smiles": "N#CN", "activity change, negative = inhibition": "-11.2% (inactive)"}, {"smiles": "C[C@H]1CC[C@@H]2[C@@H](C)[C@H]3[C@H](C[C@H]4[C@@H]5CC=C6CC(O[C@@H]7O[C@H](CO)[C@H](O)[C@H](O[C@@H]8O[C@H](CO)[C@@H](O)[C@H](O)[C@H]8O)[C@H]7O[C@H]7O[C@@H](C)[C@H](O)[C@@H](O)[C@H]7O)CC[C@]6(C)[C@H]5CC[C@]34C)N2C1", "note": "(stereo not given in full)", "Potency": "28.7 µM (active)"}, {"smiles": "[O]=[Cd]", "activity change, negative = inhibition": "2.1% (inactive)"}, {"smiles": "N#CC1(N2CCCCC2)CCCCC1", "activity change, negative = inhibition": "-27.4% (inactive)"}, {"smiles": "C[C@@H](Cc1ccccc1)NCCC(c1ccccc1)c1ccccc1", "activity change, negative = inhibition": "1.19% [at 25.7 µM] (inactive)"}, {"smiles": "ClC1C(Cl)C(Cl)C(Cl)C(Cl)C1Cl", "note": "(stereo not given)", "activity change, negative = inhibition": "-4.23% (inactive)"}, {"smiles": "O=c1c2ccccc2[se]n1-c1ccccc1", "Potency": "28.7 µM (active)"}, {"smiles": "CC(Cc1ccccc1)NC=O", "note": "(stereo not given)", "activity change, negative = inhibition": "3.85% (inactive)"}, {"smiles": "CC(=O)O[C@H]1CC[C@H]2[C@@H]3CCC4=CC(=O)CCC4=C3C=C[C@]12C", "Potency": "8.09 µM (active)"}, {"smiles": "CN1C2CCC1CC(OC(c1ccccc1)c1ccc(Cl)cc1)C2", "note": "(stereo not given)", "Potency": "25.6 µM (active)"}, {"smiles": "CNC(=O)OCC[N+](C)(C)C", "activity change, negative = inhibition": "8.26% (inactive)"}, {"smiles": "CN1CCCC(=C(c2cccs2)c2cccs2)C1", "activity change, negative = inhibition": "1.41% (inactive)"}, {"smiles": "CNC(=O)Oc1ccccc1C(=O)Nc1ccccc1", "activity change, negative = inhibition": "99.3% (inactive)"}, {"smiles": "O=C(OCCN1CCCCC1)C(O)(c1ccccc1)c1ccccc1", "activity change, negative = inhibition": "-4.33% (inactive)"}, {"smiles": "CC(N)Cc1ccc(O)cc1", "note": "(stereo not given)", "Potency": "9.07 µM (active)"}, {"smiles": "O=c1[nH]c(=O)n(Cl)c(=O)n1Cl", "activity change, negative = inhibition": "-10.9% (inactive)"}, {"smiles": "c1cc2c(c(NC3=NCCN3)c1)CCCC2", "activity change, negative = inhibition": "-3.34% (inactive)"}, {"smiles": "O[C@H]1[C@H]2[C@H](O)CCCN2C[C@H]1O", "activity change, negative = inhibition": "6.25% (inactive)"}, {"smiles": "O=Cc1ccco1", "activity change, negative = inhibition": "-0.466% (inactive)"}, {"smiles": "CCC1(c2ccccc2)C(=O)NC(=O)NC1=O", "activity change, negative = inhibition": "2.53% (inactive)"}, {"smiles": "O=[N+]([O-])c1ccccc1", "activity change, negative = inhibition": "10.1% (inactive)"}, {"smiles": "NCC(O)c1cccc(O)c1", "note": "(stereo not given)", "activity change, negative = inhibition": "-22.7% (inactive)"}, {"smiles": "CCCC(C)C1(CC)C(=O)NC(=O)NC1=O", "note": "(stereo not given)", "activity change, negative = inhibition": "-15.1% (inactive)"}, {"smiles": "CNC1(c2ccccc2Cl)CCCCC1=O", "note": "(stereo not given)", "Potency": "inactive"}, {"smiles": "C=CCN1CC[C@]23c4c5ccc(O)c4O[C@H]2[C@@H](O)C=C[C@H]3[C@H]1C5", "activity change, negative = inhibition": "-21.7% (inactive)"}, {"smiles": "CCC(C)(S(=O)(=O)CC)S(=O)(=O)CC", "activity change, negative = inhibition": "23.2% (inactive)"}, {"smiles": "CC(=O)OO", "activity change, negative = inhibition": "-0.791% (inactive)"}, {"smiles": "S=C(S)N1CCNCC1", "activity change, negative = inhibition": "-47.4% (inactive)"}, {"smiles": "CCCCNCC(O)c1ccc(O)cc1", "note": "(stereo not given)", "Potency": "1.81 µM (active)"}, {"smiles": "O=C1C2CC=CCC2C(=O)N1SC(Cl)(Cl)Cl", "note": "(stereo not given)", "Potency": "12.8 µM (active)"}, {"smiles": "Cn1sc(Cl)cc1=O", "activity change, negative = inhibition": "-6.79% (inactive)"}, {"smiles": "Clc1ccccc1Cl", "activity change, negative = inhibition": "-36.8% (inactive)"}, {"smiles": "CCCC(C)(COC(N)=O)COC(=O)NC1CC1", "note": "(stereo not given)", "activity change, negative = inhibition": "5.79% (inactive)"}, {"smiles": "CCON=O", "activity change, negative = inhibition": "0.0081% (inactive)"}, {"smiles": "O=C(O)C(Cl)(Cl)Cl", "activity change, negative = inhibition": "4.84% (inactive)"}, {"smiles": "O=C1CCO1", "activity change, negative = inhibition": "12.2% (inactive)"}]}]}
